PubChem BioAssay (Tox21)
Inconclusive results are not listed. The source made the active and inactive calls. Unless noted, the call rests on the fitted dose curve; in most records, active means well fitted curve in the direction sought with a large enough effect in the repeat runs; inconclusive means weak or mixed curves; inactive means no such curve, though single readings can be large; an effect the other way counts as inactive or inconclusive.

What was measured:
[1] = qHTS assay to identify small molecule antagonists of the estrogen related receptor (ERR) signaling pathway - cell viability counter screen (AID 1224818);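 further: series mostly up to about 46 µM; viability measured after 17.5 h of compound exposure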
Method in brief: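 Cytotoxicity counter screen: fluorescence from CellTiter-Fluor, added after 17.5 h compound exposure at 37 C and read 30 min later. ERR cell line seeded at 2,000 cells/well, preincubated 6 h before dosing.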

[2] = qHTS assay to identify small molecule antagonists of the estrogen related receptor (ERR) signaling pathway (AID 1224819; further: nearly all actives have a fitted effect of over 50% in size; further: potency means the concentration at half of the fitted maximal effect)
Method in brief: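 LOPAC library screened for antagonism as reduced One-Glo luminescence in ERR reporter cells (2,000/well). Compounds were added after 6 h pre-incubation and left 18 h at 37C; reading followed a 30 min room-temperature reagent step.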

[3] = qHTS assay to identify small molecule agonists of the estrogen related receptor (ERR) signaling pathway (AID 1224820); further: potency means the concentration at half of the fitted maximal effect
Method in brief: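 Luminescence readout (One-Glo, 30 min RT) from NTP-supplied ERR cell line exposed to compounds for 18 h at 37 C. Cells seeded 2,000 per well and pre-incubated 6 h before pin-tool compound transfer.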

[4] = test system: estrogen-related receptor alpha (ERRalpha) with PGC-1alpha coactivator, human; test: qHTS assay to identify small molecule antagonists of the estrogen related receptor signaling pathway with the pleiotropic PPARgamma coactivator (PGC) (AID 1224821; calls by dose curve;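 further: series mostly up to about 46 µM; lower luminescence signal means antagonism of PGC/ERR signalling; nearly all actives have a fitted effect of over 50% in size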)
Method in brief: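 PGC/ERR reporter cells; 6 h pre-incubation 37 C/5% CO2; pin-tool compound in DMSO, 18 h 37 C; One-Glo added, 30 min RT; luminescence read. qHTS antagonist mode.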

[5] = qHTS assay to identify small molecule antagonists of the estrogen related receptor signaling pathway with the pleiotropic PPARgamma coactivator (PGC) cell viability counter screen (AID 1224822; further: series mostly up to about 46 µM)
Method in brief: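 Viability counter-screen read by fluorescence intensity after 30 min with CellTiter-Fluor at 37 C; PGC/ERR reporter cells were exposed to compounds for 17.5 h at 37 C following a 6 h preincubation.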

[6] = qHTS assay to identify small molecule agonists of the estrogen related receptor signaling pathway with the pleiotropic PPARgamma coactivator (PGC) (AID 1224823)
Method in brief: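 Luminescence readout (One-Glo, 30 min RT) from PGC/ERR cell line treated 18 h at 37 C with pin-tool-delivered DMSO compound solutions; cells plated 6 h before dosing. Quantitative HTS format.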

Measured: Potency

Cc1cc(NC(=O)Nc2ccc3c(ccn3C)c2)sn1
active: [3] 10.2 µM
not listed: [6]
inactive: all other assays above

CCCCCC[C@@H]([C@@H](C)O)n1cnc2c(N)ncnc21
not listed: [6]
inactive: all other assays above

O=C(Nc1ccc2[nH]ncc2c1)C1CCC1
active: [3] 12.8 µM
not listed: [6]
inactive: all other assays above

Nn1nnc2ccccc21
not listed: [6]
inactive: all other assays above

CCCCCCCCCC(=O)NC(CN1CCOCC1)[C@H](O)c1ccccc1 (stereo partly specified)
active: [2] 17.4 µM
inactive: all other assays above

O[Si](CCCN1CCCCC1)(c1ccc(F)cc1)C1CCCCC1 (stereo unspecified)
inactive: [1] | [2] | [3] | [4]

N=c1ccn2c(n1)O[C@H]1C(O)[C@@H](CO)O[C@H]12 (stereo partly specified)
not listed: [6]
inactive: all other assays above

Clc1nccc2c1ccc1ccccc12
inactive: all assays above

CNc1ncnc2c1ncn2[C@@H]1O[C@H](CO)C(O)[C@H]1O (stereo partly specified)
not listed: [6]
inactive: all other assays above

CCN(CC)CCNC(=O)c1ccc(NS(C)(=O)=O)cc1
not listed: [6]
inactive: all other assays above

COc1ccccc1CNCCCCCCNCCCCCCCCNCCCCCCNCc1ccccc1OC
not listed: [6]
inactive: all other assays above

CNCCC=C1c2ccccc2CCc2ccccc21
not listed: [6]
inactive: all other assays above
